The other results are listed elsewhere or left out. How many sequences the whole screen found active is unknown.

Experimental findings from the supplement of paper PMC3545927 are described below.

This test has as its target furin, P09958. As to the kind of experiment: furin cleavage Z-score vs untreated control; higher = more cleavage, active = 3.5 or more, inactive = 1 or less, 8 variable residues between constant flanks. The method, boiled down:
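Magnetic beads held 8-mer peptides by the N-terminus, each fused to a cDNA oligonucleotide, and purified furin was added for 7.5, 15 or 30 min. Released DNA was sequenced after PCR adapter tagging. The cleavage Z-score is the log count relative to furin-free reactions, lowess-adjusted and divided by median absolute deviation.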
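Also: purified furin at 1:10 enzyme:substrate in 50 mM HEPES pH 7.5.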

Sequence of furin, P09958 (P09958 whole entry, the tested form may be a part): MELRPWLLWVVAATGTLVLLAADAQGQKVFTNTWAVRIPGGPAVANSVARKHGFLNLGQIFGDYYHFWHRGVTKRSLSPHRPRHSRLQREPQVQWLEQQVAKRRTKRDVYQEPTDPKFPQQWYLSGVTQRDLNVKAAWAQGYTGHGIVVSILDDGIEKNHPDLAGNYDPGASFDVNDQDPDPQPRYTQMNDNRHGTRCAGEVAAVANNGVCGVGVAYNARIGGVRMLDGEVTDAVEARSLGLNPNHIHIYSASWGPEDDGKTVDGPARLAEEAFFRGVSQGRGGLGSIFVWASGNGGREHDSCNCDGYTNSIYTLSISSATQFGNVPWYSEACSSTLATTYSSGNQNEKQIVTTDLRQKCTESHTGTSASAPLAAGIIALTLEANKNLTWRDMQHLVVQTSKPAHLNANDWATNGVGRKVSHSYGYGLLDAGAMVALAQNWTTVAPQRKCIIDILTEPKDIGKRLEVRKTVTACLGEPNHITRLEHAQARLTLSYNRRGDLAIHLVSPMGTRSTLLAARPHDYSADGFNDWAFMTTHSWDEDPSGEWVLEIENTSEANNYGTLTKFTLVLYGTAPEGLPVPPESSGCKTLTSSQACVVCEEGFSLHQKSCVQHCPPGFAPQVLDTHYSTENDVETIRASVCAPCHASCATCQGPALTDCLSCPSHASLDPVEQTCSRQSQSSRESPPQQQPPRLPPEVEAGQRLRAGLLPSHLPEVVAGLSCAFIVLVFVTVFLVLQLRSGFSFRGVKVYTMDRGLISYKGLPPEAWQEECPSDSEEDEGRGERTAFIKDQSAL

On to CAEVPCHEPSAGNASASA [HC2372], for which the “furin cleavage Z-score” value (7.5 min) was -0.836 (inactive), the “furin cleavage Z-score” value (15 min) worked out at 1.11 and the “furin cleavage Z-score” value (30 min) is -0.669 (inactive).
The like results for CAGAPPCVIGAGNASASA [HC443] were, in that order, 1.73, -1.15 (inactive) and -0.113 (inactive).
For CALAGTHGLVAGNASASA [HC540] the same measures were 0.465 (inactive), 1.56 and 0.729 (inactive).
For CATDRSGAPTAGNASASA [HC420] the same measures were -0.957 (inactive), -0.534 (inactive) and 0.262 (inactive).
For the sequence CANVSVAHDGAGNASASA [HC1555], the “furin cleavage Z-score” value reads like this: (7.5 min) 0.322 (inactive); (15 min) -0.558 (inactive); (30 min) 0.0108 (inactive).
For CAALENLVILAGNASASA [HC534] the same measures were -0.644 (inactive), -1.06 (inactive) and -0.181 (inactive).
Regarding CARIKRAEGWAGNASASA [FS-2149], the “furin cleavage Z-score” value is, setting by setting: (7.5 min) 6.5 (active); (15 min) 7.28 (active); (30 min) 7.15 (active).
For CARSLRSEFKAGNASASA [FS-3209] the same measures were -0.188 (inactive), -0.988 (inactive) and 0.991 (inactive).
For the sequence CAREKRGNGWAGNASASA [FS-2254], the “furin cleavage Z-score” value was -0.781 (inactive) (7.5 min), 0.97 (inactive) (15 min) and 2.15 (30 min).
For CARGARVVFKAGNASASA [FS-2930] the same measures were -2.06 (inactive), -1.04 (inactive) and -0.554 (inactive).
For CARIKRMVFKAGNASASA [FS-1722] the same measures were 5.13 (active), 5.7 (active) and 8.11 (active).
The like results for CARAKKIFGWAGNASASA [FS-1680] were, in that order, 1.69, 0.732 (inactive) and 0.406 (inactive).
Consider CARIKKSKMIAGNASASA [FS-2260], for which the “furin cleavage Z-score” value (7.5 min) was -0.171 (inactive), the “furin cleavage Z-score” value (15 min) was 1.16 and the “furin cleavage Z-score” value (30 min) is -0.504 (inactive).
The like results for CARFWRSTGFAGNASASA [FS-2669] were, in that order, 0.601 (inactive), 1.09 and 0.345 (inactive).
The like results for CARIKRAGGFAGNASASA [FS-2261] were, in that order, 6.34 (active), 8.63 (active) and 7.18 (active).
For CADNMEECSQAGNASASA [HC1821] the same measures were -1.18 (inactive), -0.208 (inactive) and -1.08 (inactive).
Consider CALAVAVEPVAGNASASA [HC644], for which the “furin cleavage Z-score” value is, setting by setting: (7.5 min) 0.342 (inactive); (15 min) -1.7 (inactive); (30 min) -0.692 (inactive).
For CAANLLWRQEAGNASASA [HC1275] the same measures were 1.65, 1.09 and 0.698 (inactive).
Regarding CARAPRSVGGAGNASASA [FS-1886], the “furin cleavage Z-score” value runs as follows: (7.5 min) -0.25 (inactive); (15 min) 0.302 (inactive); (30 min) 0.769 (inactive).
The like results for CARNKRIWASAGNASASA [FS-2728] were, in that order, 0.843 (inactive), 1.63 and -0.176 (inactive).
The like results for CARNKRNSKMAGNASASA [FS-2397] were, in that order, 6.32 (active), 8.34 (active) and 7.25 (active).
For CARAKRGNIHAGNASASA [FS-2250] the same measures were 0.0194 (inactive), 0.245 (inactive) and 1.46.
Take CARAKRSPKHAGNASASA [FS-2639]: the “furin cleavage Z-score” value was 5.3 (active) (7.5 min), 6.19 (active) (15 min) and 6.5 (active) (30 min).
The like results for CARNKRNSKMAGNASASA [FU4] were, in that order, 5.8 (active), 8.1 (active) and 7.99 (active).
For CARAKRAVSHAGNASASA [FS-2544], the “furin cleavage Z-score” value reads like this: (7.5 min) 7.56 (active); (15 min) 8.33 (active); (30 min) 7.62 (active).
The like results for CARNKRLSISAGNASASA [FS-3007] were, in that order, 0.116 (inactive), -1.14 (inactive) and 0.746 (inactive).
The like results for CARNKRQSKSAGNASASA [FS-3009] were, in that order, 3.6 (active), 6.73 (active) and 6.06 (active).
For CADIYHSVSHAGNASASA [HC1650] the same measures were -2.02 (inactive), -1.09 (inactive) and -0.935 (inactive).
